About 540 (0.36%) of roughly 150,000 compounds showed an effect of 50% or more. This is one part of a sample in which strong results are shown more often than they occur.

The results in this text go back to ChEMBL document CHEMBL4888484, “Replenishing the malaria drug discovery pipeline: Screening and hit evaluation of the MMV Hit Generation Library 1 (HGL1) against asexual blood stage Plasmodium falciparum ,using a nano luciferase reporter read-out” (2022).

The subject of this experiment is Plasmodium falciparum. The experiment in a line: Primary screen in NF54 nanoGlo assay, in single point, at 2uM, 72h; a lower Z score goes with more inhibition. It is filed as functional, Erythrocyte. The following applies: timepoint 72 hour.
Consider `Cc1cccc([C@@H](NC(=O)CC2OCCCO2)C(F)(F)F)c1`, for which the “% Inhibition” value was 3% and the Z score was -0.38.
For `CCN(CC)c1ccc(C(=O)Nc2ccc3nc(N4CCCC4)cc(C)c3c2)cc1`, the “% Inhibition” value came out at 73% and the Z score worked out at -6.69.
Taken in the same sequence, the figures for `OCCN(CCO)C[C@H](O)COc1c(Br)cc(Br)cc1Br` were -7% and 1.05.
Turning to `Nc1ncc(C(=O)N2CCC3(CCCC3)C2)s1`, the “% Inhibition” value was found to be 6% and the Z score is on record as -0.8.
`COc1ccc2c(c1)C(N1CCN(C(=O)CC(C)(C)C)CC1)=Nc1ccccc1O2`: the “% Inhibition” value is reported as 1% and the Z score is reported as -0.13.
In the case of `CC1(C)COc2ccc(C(=O)N3CC[C@H](O)C3(C)C)cc21`, the “% Inhibition” value is reported as 19% and the Z score turned out to be -2.22.
Take `CN1C[C@@H](N)C[C@H]1c1nc(COc2ccc(F)cc2)nn1CC(F)(F)F`: the “% Inhibition” value is listed as 1% and the Z score amounted to -0.2.
The matching figures for `CC1CCCC(C)N1S(=O)(=O)c1ccc(NC(=O)CCC(=O)c2ccc3c(c2)OCCO3)cc1` (centres undefined): -4% and 0.64.
On to `COc1cccc2c(Nc3ccc(C(=O)O)cc3)cc(C)nc12`, for which the “% Inhibition” value was -3% and the Z score was found to be 0.28.
Take `Cc1ccc(N2CCCC2=O)cc1NC(=O)N1CCC(c2n[nH]cc2C)CC1`: the “% Inhibition” value was -8% and the Z score was 1.78.
The matching figures for `COc1ccnc(NCCCNc2nccc(OC)n2)n1`: -4% and 0.53.
The matching figures for `CC(C)Cc1ccc(CN2CCN([C@H]3CCNC3)CC2)s1`: -6% and 0.81.
Taken in the same sequence, the figures for `O=S1(=O)CCC(CNC2CCc3ccc(F)cc32)C1` (centres undefined) were -8% and 1.29.
In the case of `Cn1c(-c2ccccc2)cn2cc(-c3ccc(Cl)cc3)nc12`, the “% Inhibition” value was 54% and the Z score was -1.03.
Taken in the same sequence, the figures for `CC1CC(C(=O)NCC2CCCCC2)c2ccccc2N1` (centres undefined) were 3% and -0.43.
The matching figures for `COc1ccc(C(=O)c2oc3ccccc3c2NC(=O)c2csnn2)cc1Cl`: -18% and 1.56.
For the molecule `Cc1ccc(S(=O)(=O)Nc2c(S(=O)(=O)c3ccccc3)c3nc4ccccc4nc3n2CCc2ccccc2)cc1`, the “% Inhibition” value was determined as 86% and the Z score is -14.39.
For the molecule `CCOc1c(Br)cc(Cl)cc1NCC(=O)NC(=O)NCC(C)C`, the “% Inhibition” value is listed as -7% and the Z score is on record as 1.36.
Taken in the same sequence, the figures for `CCC(=O)Nc1c(S(=O)(=O)c2ccccc2)c2nc3ccccc3nc2n1[C@@H](C)c1ccccc1` were -14% and 1.29.
For the molecule `CN1CCCN(c2nc(C(F)(F)F)nc3cc4c(cc23)OCO4)CC1`, the “% Inhibition” value is on record as -8% and the Z score was 1.28.
As to `CC(C)(C)OC(=O)NCc1cccnc1NC(=O)Cc1ccoc1`, the “% Inhibition” value was 10% and the Z score turned out to be -1.94.
With `O=C(Nc1nc2cccc(Cl)c2o1)c1cccc(F)c1`, the “% Inhibition” value is 89% and the Z score was -8.47.
The matching figures for `Cn1ccnc1CN1C[C@@H](F)C[C@H]1CNc1ncnc2c1CCCCC2`: -4% and 0.8.
`Cc1nc(N2C(=O)N(C)C3(CCCC3)C2=O)oc1C`: the “% Inhibition” value is 3% and the Z score is -0.31.
Turning to `O=C(CCc1cc2n(n1)CCN(Cc1ccc3ccccc3n1)C2)NCCO`, the “% Inhibition” value is listed as -16% and the Z score was 2.81.
With `O=C(N1CCCN(C2CCC2)CC1)C1(c2ccccc2)CCOCC1`, the “% Inhibition” value was -14% and the Z score stood at 2.36.
`CCOc1cccc2c1OC[C@@H](C(=O)N1CCCS1(=O)=O)C2`: the “% Inhibition” value is -7% and the Z score was 1.2.
The matching figures for `COc1cc(Cl)c(C)cc1NC(=O)c1cnn[nH]1`: -17% and 3.31.
Taken in the same sequence, the figures for `CN(CC(F)(F)F)C(=O)CNc1ncccn1` were 3% and -0.38.
With `CC(CCc1cccn1C)NC(=O)NC1CCN(c2cnn(C)c2)C1` (centres undefined), the “% Inhibition” value is reported as -1% and the Z score came to 0.08.
Taken in the same sequence, the figures for `CCCCN(CCCNC(=O)[C@H]1CCCN(c2ncnc3onc(C)c23)C1)Cc1ccccc1` were 5% and -0.69.
For `Cc1cccc(Cl)c1NC(=O)N1CCS(=O)(=O)[C@@H](C)C1`, the “% Inhibition” value is -5% and the Z score came to 0.54.
Taken in the same sequence, the figures for `Cc1nc(-c2ccnc(NCc3cnc(N(C)C)nc3)c2)n[nH]1` were 5% and -0.63.
The matching figures for `O=C(NC1CCC(N2C(=O)CCC2=O)CC1)C1CC1C1CCCCC1` (centres undefined): -7% and 0.72.
Consider `CCS(=O)(=O)CCNC(=O)c1ccnc(C(C)C)n1`, for which the “% Inhibition” value is -4% and the Z score is listed as 0.73.
The matching figures for `CC(=O)NC1CCN(Cc2cc(C)nc3ccccc23)CC1`: -6% and 0.83.
In the case of `CC(Cc1ccccc1Cl)C(=O)NC1CCN(C(=O)Nc2ccccc2)C1` (centres undefined), the “% Inhibition” value was -1% and the Z score turned out to be 0.11.
Taken in the same sequence, the figures for `CN1CC[C@@]2(CCC1=O)CN(c1ccnc3ccc(Cl)cc13)CCN2C` were -4% and 0.66.
Taken in the same sequence, the figures for `O=C(Nc1ccc(N2CCOCC2)cc1)[C@H]1CCN(c2cn[nH]c(=O)c2)C1` were -14% and 1.91.
The matching figures for `CC(O)CC(C)(C)CNC1CCCc2occc21` (centres undefined): 36% and 0.84.
Take `CCc1nccc(CN2CCC[C@H](CS(C)(=O)=O)C2)n1`: the “% Inhibition” value is listed as -20% and the Z score was 2.11.
On to `CC(C)CC[C@@H](CCNC1CCN(C)CC1)c1ccc(Cl)cc1`, for which the “% Inhibition” value was 63% and the Z score is -7.69.
